From PubChem BioAssay AID540257 (Southern Research Specialized Biocontainment Screening …, 2011)
About 15 (0.8%) of roughly 1,800 compounds were called active. No rule for the calls is given here. A selection follows. Measured potencies and affinities stand elsewhere.

experiment: antiviral activity against H1N1 influenza, dose response, cell-based, strain KY136 (AID 540257); conditions: H1N1 KY136 influenza antiviral cell assay, % inhibition; series mostly up to 40 µM; inhibition: at the top concentration

SMILES	inhibition
c1ccc(-c2cn(C[C@H]3CC[C@@H]([C@@H]4CC[C@H](Cn5cc(-c6ccccn6)nn5)O4)O3)nn2)nc1	1.01% (inactive)
Cc1nnc2sc(SCC(=O)Nc3ccc(Cl)cc3)nn2c1=O	-2.9% (inactive)
CC(=O)N/C(=C/c1ccc(OC(F)F)cc1)C(=O)O	1.56% (inactive)
Cc1[nH]c(=O)[nH]c1C(=O)CCCCC(=O)O	1.82% (inactive)
COc1ccc(C2Nc3ccccc3C(=O)N2c2ccccc2)cc1CSc1ccccn1 (configuration not stated)	1.38% (inactive)
Cc1ccc(C(=O)Nc2ccccc2C(=O)NCC2CCCO2)cc1 (configuration not stated)	-1.35% (inactive)
CCOc1cccc(-c2c(C(=O)N/N=C(\C)c3ccccn3)nnn2-c2nonc2N)c1	-13.8% (inactive)
O=C1NCCCC1C(=O)N/N=C/c1cc([N+](=O)[O-])ccc1O (configuration not stated)	-13% (inactive)
C/C(=N\NC(=O)c1cccc(Br)c1)c1ccccn1	-1.04% (inactive)
COc1ccc(NC(=O)CSc2nc3ccccc3nc2N2CCCC2)c(OC)c1	0.12% (inactive)
COCc1cc(C)n(CC(=O)Nc2cccc(C)c2)c(=O)c1C#N	-0.15% (inactive)
COc1ccc(/C=C/C(=O)NCCn2c(C)cc3ccccc32)cc1OC	0.58% (inactive)
CCN1C(=O)/C(=C2\SC(=S)N(CCCOC)C2=O)c2ccccc21	2.51% (inactive)
O=c1c2ccccc2ncn1C1CCCCC1	-6.06% (inactive)
CCOC(=O)C1CCN(C(c2cccc(OC)c2)c2sc3nc(C)nn3c2O)CC1 (configuration not stated)	4.95% (inactive)
COc1ccccc1/C=N/NC(=O)c1[nH]c(C)c(C(=O)N/N=C/c2ccccc2OC)c1C	0.28% (inactive)
CCCCN1C2=C(C(=O)CC(C)(C)C2)C(c2ccccc2)C2=C1c1ccccc1C2=O (configuration not stated)	0.91% (inactive)
C(=N\c1c(-c2ccccc2)nc2n1CCS2)/c1ccccc1	1.65% (inactive)
CN(C)c1ccc(/C=C/C=C2/C(=O)NC(=O)N(c3ccccc3)C2=O)cc1	-1.39% (inactive)
CC(=O)Oc1ccc(C(=O)Nc2ccccc2C(=O)NCC(C)C)cc1	-6.06% (inactive)
CC(=O)Nc1cccc(NC(=O)CSc2ccc(-c3ccccn3)nn2)c1	-3.76% (inactive)
COc1ccc(N2CCN(CCCNC(=O)c3cc4sccc4n3C)CC2)cc1	1.28% (inactive)

SMILES	inhibition
Clc1ccc(-c2cnnc(-c3ccccn3)n2)cc1	-2.12% (inactive)
O=[N+]([O-])c1ccc2c(c1Nc1ccccc1)=NC1(CCCCC1)N=2	7.35% (inactive)
C=CCn1c(=NC(=O)C2CCCCC2)sc2cc(NC(C)=O)ccc21	-2.32% (inactive)
CCc1ccccc1NC(=S)N(CCN(C)C)C(C)c1ccccn1 (configuration not stated)	6.54% (inactive)
COc1cc(-c2nnc(NC(=O)CCS(=O)(=O)c3ccc(F)cc3)o2)cc(OC)c1OC	-0.81% (inactive)
CCOC(=O)c1ccc(N2C(=O)c3n[nH]c(C)c3C2c2ccccn2)cc1 (configuration not stated)	5.65% (inactive)
Cc1cc2cc(CNC(=O)c3cccc([N+](=O)[O-])c3)ccc2n1C	4.06% (inactive)
CC(C)Oc1ccccc1/C=N/Nc1ccccc1[N+](=O)[O-]	-1.97% (inactive)
CN1CCN(c2ccc([N+](=O)[O-])cc2C(=O)c2ccccc2)CC1	0.19% (inactive)
Oc1ccc(/C=N/N(c2ccccc2)c2ccccc2)c(O)c1O	-0.92% (inactive)
C/C(CC(C)C)=N/Nc1ccc([N+](=O)[O-])cc1[N+](=O)[O-]	-6.42% (inactive)
Cc1cc(NC(=O)CSc2nnc(C)c(=O)[nH]2)no1	0.81% (inactive)
COc1cccc(C(=O)NC(C)C(c2cccs2)N2CCOCC2)c1 (configuration not stated)	1.55% (inactive)
Cc1c2cc(O)c(=O)cc-2oc2cc(O)c(O)cc12	-0.93% (inactive)
CCOc1ccc(N=Nc2c(=O)[nH]n3c(=O)c4c([nH]c23)CCCC4)cc1	1.63% (inactive)
O=c1oc2cc(Oc3ccc(C(F)(F)F)cc3[N+](=O)[O-])ccc2c2c1CCC2	-3.03% (inactive)
CN1CCc2c(sc(NC(=O)Cc3ccccc3)c2C(N)=O)C1	5.22% (inactive)
CCOc1ccc(N2CSC3=C(C#N)C(c4ccco4)CC(=O)N3C2)cc1 (configuration not stated)	-0.3% (inactive)
CCCC(=O)NC(c1ccccc1)c1ccc2cccnc2c1O (configuration not stated)	-4.68% (inactive)
CN(C1=C(N2CCCCC2)C(=O)c2ccccc2C1=O)c1ccccc1	-3.76% (inactive)
COc1cccc(/C=N/Nc2ccnc(=O)[nH]2)c1O	-1.51% (inactive)
COc1cccc(C(=O)Cn2c(N3CCOCC3)nc3c2c(=O)n(C)c(=O)n3C)c1	0.81% (inactive)

SMILES	inhibition
COc1ccc(Nc2c([N+](=O)[O-])ccc3c2=NC2(CCCCC2)N=3)cc1	0.23% (inactive)
O=C(COC(=O)C1CC(=O)N(Cc2ccccc2)C1)c1ccc(Br)cc1 (configuration not stated)	1.97% (inactive)
O=C1C(NS(=O)(=O)c2ccccc2)=C(N2CCN(c3ccc(F)cc3)CC2)C(=O)c2ccccc21	-3.18% (inactive)
CCn1c(CNC(=O)c2cccc(C)c2)nnc1SCC(=O)Nc1cccc(OC)c1	-0.35% (inactive)
COc1cccc(NC(=O)CSc2nnc(CNC(=O)c3ccccc3)n2C)c1	-0.92% (inactive)
COc1ccccc1NS(=O)(=O)c1cccc(NC(=O)Cc2cccs2)c1	2.51% (inactive)
COc1cc2ccccc2cc1C(=O)Nc1nnc(-c2ccncc2)o1	0.18% (inactive)
Cc1cccc(NC(=O)NC(C)C(c2cccs2)N2CCOCC2)c1 (configuration not stated)	4.01% (inactive)
COc1ccc(NC(=O)CC2C(=O)N(c3cccc(OC)c3)C(=O)N2Cc2ccco2)cc1 (configuration not stated)	-0.89% (inactive)
Cc1ccc(S(=O)(=O)C2(C(=O)Nc3cccc(F)c3)CC2)cc1	0.83% (inactive)
COC(=O)CSc1nnc(C)n1-c1cccc(C#N)c1	0% (inactive)
Cc1cc(C(F)F)nn1CC(=O)Nc1cc([N+](=O)[O-])ccc1F	6.79% (inactive)
Cc1cc(N(C)C)ccc1N=Nc1ccc(N)cc1	-4.32% (inactive)
CN1CCN(CCC(=O)N/N=C/c2cc([N+](=O)[O-])ccc2O)CC1	-2.66% (inactive)
CCCCn1c(SCC(=O)N2CCCc3ccccc32)nc2c1c(=O)n(C)c(=O)n2C	-0.15% (inactive)
CC(=O)c1cccc(S(=O)(=O)Nc2cccc(S(=O)(=O)NC3=NCCC3)c2)c1	0.46% (inactive)
CC[n+]1c(/C=C/c2ccc(N(C)C)cc2)ccc2ccccc21	-3.76% (inactive)
CCC(=O)NC(c1cccs1)c1cc([N+](=O)[O-])c2cccnc2c1O (configuration not stated)	-3.76% (inactive)
CCCCn1c(O)c(/C(CC)=N/N2CCCCC2c2cccnc2)c(=O)[nH]c1=S (configuration not stated)	0.28% (inactive)
CCCCCCn1nc(C(=O)N(CC(C)C)c2c(N)n(CCCC)c(=O)[nH]c2=O)c2ccccc2c1=O	-11.6% (inactive)
COc1cccc(NC(=O)CSc2nc3c(oc4ccccc43)c(=O)[nH]2)c1	1.97% (inactive)
COc1cccc(/C=N/Nc2cc(N3CCOCC3)ncn2)c1O	-5.03% (inactive)

SMILES	inhibition
CCc1c(C)nc(Nc2nc(C)c3cc(OC)ccc3n2)[nH]c1=O	0.12% (inactive)
O=C(Nc1cc(Cl)ccc1N1CCOCC1)c1cnccn1	2.51% (inactive)
COc1ccc(Nc2ncccc2C(=O)Nc2ccccc2)cc1	-5.03% (inactive)
COc1ccc(OC)c(-n2c(SCC(N)=O)nnc2-c2c[nH]c3ccccc23)c1	4.59% (inactive)
Cc1ccnc2nc(C(=O)Nc3nc(-c4ccccn4)cs3)nn12	3.18% (inactive)
O=C(CSc1nnc(CCCOc2ccc(Cl)cc2Cl)o1)Nc1ccc(C(=O)O)cc1	-0.09% (inactive)
COc1ccc(NC(=O)CNS(=O)(=O)c2ccc(Cl)cc2)cc1OC	1.52% (inactive)
CC1=[N+](C)c2c(ccc3cccnc23)C1(C)C	-1.21% (inactive)
CN(C)c1ccc(C=c2c3cc([N+](=O)[O-])ccc3n3c2cc(-c2ccccc2)[n+]3C)cc1	-5.42% (inactive)
CC(c1cccs1)N(Cc1ccco1)C(=O)Nc1ccc(Cl)c(Cl)c1 (configuration not stated)	-7.16% (inactive)
Cc1c(NC(=S)N/N=C\c2ccccc2O)c(=O)n(-c2ccccc2)n1C	-1.97% (inactive)
O=C(CS(=O)(=O)c1cn(Cc2ccc(Cl)cc2)c2ccccc12)N1CCCCC1	1.62% (inactive)
COC1=C(Nc2ccc(OC)cc2)C(=O)c2ccccc2C1=O	-4.13% (inactive)
Cc1ccccc1NC(=O)CSc1nn2c(=O)c(C)nnc2s1	-5.32% (inactive)
C(=N\Nc1nc2ccccc2[nH]1)/c1cccc2cccnc12	-3.18% (inactive)
C[C@@H]1NC(=O)N[C@@H]1CCCCCC(=O)O	0.46% (inactive)
C=CCC1c2cccc(C(=O)O)c2C(=O)N1c1ccc(F)cc1 (configuration not stated)	-0.92% (inactive)
Cc1cc(C)cc(NC2=C(N)C(=O)c3ccccc3C2=O)c1	-0.3% (inactive)
CCc1ccc(NC(=O)N(CCN2CCOCC2)Cc2ccc3c(c2)CCCN3CC)cc1	1.01% (inactive)
CCCc1nc(SCc2cccnc2)c2c(=O)n(C)c(=O)n(C)c2n1	0.3% (inactive)
Cc1ccccc1NC(=S)N(CCN(C)C)C(C)c1ccccn1 (configuration not stated)	8.04% (inactive)
Cc1ccc(S(=O)(=O)/N=C2\C=C(Nc3cccc(C(=O)O)c3)C(=O)c3ccccc32)cc1	-0.83% (inactive)

SMILES	inhibition
CCCN(CCC)CCCNC(=O)CCNS(=O)(=O)c1ccc(Br)cc1	-1.67% (inactive)
O=C(NCc1cccs1)c1cnc2sccn2c1=O	0.92% (inactive)
CN1CCc2c(sc(NC(=O)C3CCCCC3)c2C(N)=O)C1	2.08% (inactive)
COc1cc(N(C)C)ccc1C=c1c2ccccc2n2c1cc(-c1ccccc1)[n+]2C	-5.05% (inactive)
O=C(NCc1cccnc1)C1c2ccccc2C(=O)N1C1CCCCCCC1 (configuration not stated)	0.93% (inactive)
CN(C)c1ccc(Cc2ccc(N(C)C)cc2)cc1	-1.19% (inactive)
Nc1nc(-c2ccccn2)nc(N)c1Cc1c(F)cccc1Cl	-2.88% (inactive)
COC(=O)CNC(c1ccccc1)c1cc(C)ccc1NS(=O)(=O)c1ccc(C)cc1 (configuration not stated)	20.3% (inactive)
CN(C)CCCNC(=S)NCC(c1ccc(Cl)cc1Cl)c1c[nH]c2ccccc12 (configuration not stated)	-16% (inactive)
O=C(Nc1nc2c(s1)CCCC2)c1ccc(Br)s1	-2.12% (inactive)
Cc1cccc(N2CCN(C(=O)c3cc4ccccc4oc3=O)CC2)c1C	-3.85% (inactive)
COc1cc(N/N=C/c2ccccc2O)ncn1	-1.49% (inactive)
CCOc1ccc(-c2nc(C#N)c(N3CCOCC3)o2)cc1	1.35% (inactive)
CCc1ccc(S(=O)(=O)/N=C2\C=C(Nc3ccc(O)cc3)C(=O)c3ccccc32)cc1	-1.51% (inactive)
O=C(Nc1nc(-c2ccccc2)cs1)c1ccc(S(=O)(=O)N2CCc3ccccc32)cc1	0% (inactive)
c1ccc(-c2nc(-c3ccncc3)n[nH]2)nc1	0.76% (inactive)
Oc1cccc2ccc(Nc3ccccn3)nc12	-14.1% (inactive)
O=C(N/N=C/c1ccccc1O)C1SCCCS1	-12.7% (inactive)
CCCCOc1cccc(-c2nnc(NC(=O)CSc3ccc(C)cc3)s2)c1	0.19% (inactive)
